6 compounds from ChEMBL document CHEMBL1961873, “Compounds: GSK PKIS; Assays: Nanosyn kinase panel” (2012) can be followed below.

In assay [1] the target is Serine/threonine-protein kinase pim-2 (Homo sapiens) (UniProt Q9P1W9). The settings on record: at 1 µM.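 Further: each value is a mean of the inhibition measurements against the kinase.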
Assay [2] deals with Serine/threonine-protein kinase pim-3 (Homo sapiens) (UniProt Q86V86). The settings on record: at 0.1 µM.
Assay [3] shares this target. The settings on record: at 1 µM.
In assay [4] the target is T1, MAP kinase-activated protein kinase 5 (Homo sapiens) (UniProt Q8IW41).
T1 sequence (whole entry): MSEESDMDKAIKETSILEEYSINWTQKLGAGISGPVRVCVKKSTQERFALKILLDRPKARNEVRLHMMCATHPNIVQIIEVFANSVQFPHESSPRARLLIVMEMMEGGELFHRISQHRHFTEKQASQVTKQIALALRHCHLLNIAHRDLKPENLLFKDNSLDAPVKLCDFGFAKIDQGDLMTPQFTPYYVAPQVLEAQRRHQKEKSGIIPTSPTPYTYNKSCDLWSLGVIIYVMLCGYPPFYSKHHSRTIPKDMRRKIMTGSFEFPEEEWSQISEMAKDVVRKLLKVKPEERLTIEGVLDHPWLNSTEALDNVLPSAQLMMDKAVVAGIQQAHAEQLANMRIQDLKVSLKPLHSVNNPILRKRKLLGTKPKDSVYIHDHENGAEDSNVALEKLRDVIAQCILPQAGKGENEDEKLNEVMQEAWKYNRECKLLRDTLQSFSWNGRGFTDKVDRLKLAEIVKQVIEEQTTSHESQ
The settings on record: at 0.1 µM.

The target of assay [5] is T1, MAP kinase-activated protein kinase 5 (Homo sapiens). The note with it: at 1 µM.
For assay [6], the target named is Serine/threonine-protein kinase SIK1 (Homo sapiens) (UniProt P57059). The settings on record: at 0.1 µM.
Serine/threonine-protein kinase SIK1 (Homo sapiens), sequence (P57059 whole entry): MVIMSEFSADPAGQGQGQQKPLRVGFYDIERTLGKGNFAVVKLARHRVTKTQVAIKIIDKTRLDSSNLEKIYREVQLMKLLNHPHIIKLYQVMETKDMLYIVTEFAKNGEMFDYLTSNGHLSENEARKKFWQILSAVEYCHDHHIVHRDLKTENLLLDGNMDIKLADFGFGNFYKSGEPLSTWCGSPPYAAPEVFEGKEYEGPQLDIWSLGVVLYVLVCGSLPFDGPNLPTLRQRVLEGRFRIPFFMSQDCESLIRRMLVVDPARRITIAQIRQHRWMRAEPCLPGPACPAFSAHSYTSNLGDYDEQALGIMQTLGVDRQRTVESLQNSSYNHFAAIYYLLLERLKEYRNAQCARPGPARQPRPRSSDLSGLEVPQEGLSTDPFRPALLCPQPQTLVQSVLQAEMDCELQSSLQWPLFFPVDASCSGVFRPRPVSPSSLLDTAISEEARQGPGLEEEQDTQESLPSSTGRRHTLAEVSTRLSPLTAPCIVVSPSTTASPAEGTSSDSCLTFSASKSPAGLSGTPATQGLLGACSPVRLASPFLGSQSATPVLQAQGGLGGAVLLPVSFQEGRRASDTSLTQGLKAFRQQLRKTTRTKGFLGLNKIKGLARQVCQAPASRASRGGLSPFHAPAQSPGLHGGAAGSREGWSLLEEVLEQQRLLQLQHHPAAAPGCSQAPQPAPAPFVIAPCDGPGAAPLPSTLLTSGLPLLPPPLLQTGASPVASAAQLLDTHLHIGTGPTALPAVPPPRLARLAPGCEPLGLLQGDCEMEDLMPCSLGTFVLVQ
Assay [7] shares this target. The settings on record: at 1 µM.
Assay [8] concerns the target Serine/threonine-protein kinase SIK2 (Homo sapiens) (UniProt Q9H0K1). The note with it: at 0.1 µM.
Assay [9] shares this target. The settings on record: at 1 µM.
The target of assay [10] is T2, Serine/threonine-protein kinase TBK1 (Homo sapiens) (UniProt Q9UHD2).
T2 sequence (whole entry): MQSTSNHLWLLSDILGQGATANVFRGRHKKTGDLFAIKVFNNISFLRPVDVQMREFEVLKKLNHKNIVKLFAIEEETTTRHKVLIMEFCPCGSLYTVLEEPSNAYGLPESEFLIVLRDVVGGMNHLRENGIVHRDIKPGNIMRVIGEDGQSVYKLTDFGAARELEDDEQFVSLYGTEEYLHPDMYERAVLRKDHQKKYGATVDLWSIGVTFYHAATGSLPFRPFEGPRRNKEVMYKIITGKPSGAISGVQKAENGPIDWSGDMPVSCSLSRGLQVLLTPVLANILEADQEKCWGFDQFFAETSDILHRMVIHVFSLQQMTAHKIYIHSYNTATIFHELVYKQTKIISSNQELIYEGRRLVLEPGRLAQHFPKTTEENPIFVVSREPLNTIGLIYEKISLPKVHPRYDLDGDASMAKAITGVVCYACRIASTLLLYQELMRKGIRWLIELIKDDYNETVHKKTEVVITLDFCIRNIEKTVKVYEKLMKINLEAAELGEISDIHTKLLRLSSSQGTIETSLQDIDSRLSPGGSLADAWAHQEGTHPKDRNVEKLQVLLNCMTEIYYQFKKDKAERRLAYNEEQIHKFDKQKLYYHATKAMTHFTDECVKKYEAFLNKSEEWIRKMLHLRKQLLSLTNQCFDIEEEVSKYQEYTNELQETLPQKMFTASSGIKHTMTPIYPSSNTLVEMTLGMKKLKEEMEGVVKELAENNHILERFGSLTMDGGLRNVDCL
The settings on record: at 0.1 µM.

Assay [11] concerns the target T2, Serine/threonine-protein kinase TBK1 (Homo sapiens). The note with it: at 1 µM.
Assay [12] addresses T3, Testis-specific serine/threonine-protein kinase 1 (Homo sapiens) (UniProt Q9BXA7).
T3 sequence (whole entry): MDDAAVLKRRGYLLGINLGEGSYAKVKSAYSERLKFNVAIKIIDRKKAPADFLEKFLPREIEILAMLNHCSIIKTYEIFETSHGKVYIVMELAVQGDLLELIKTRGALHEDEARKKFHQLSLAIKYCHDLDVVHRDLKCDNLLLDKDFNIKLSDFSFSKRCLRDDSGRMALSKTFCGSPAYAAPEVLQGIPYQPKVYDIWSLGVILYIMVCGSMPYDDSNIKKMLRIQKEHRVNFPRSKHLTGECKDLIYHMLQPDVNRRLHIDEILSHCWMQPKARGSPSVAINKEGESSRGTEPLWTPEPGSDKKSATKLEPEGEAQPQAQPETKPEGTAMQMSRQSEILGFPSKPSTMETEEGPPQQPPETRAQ
The settings on record: at 0.1 µM.

The target of assay [13] is T3, Testis-specific serine/threonine-protein kinase 1 (Homo sapiens). The note with it: at 1 µM.
Assay [14] has as its target T4, Testis-specific serine/threonine-protein kinase 2 (Homo sapiens) (UniProt Q96PF2).
T4 sequence (whole entry): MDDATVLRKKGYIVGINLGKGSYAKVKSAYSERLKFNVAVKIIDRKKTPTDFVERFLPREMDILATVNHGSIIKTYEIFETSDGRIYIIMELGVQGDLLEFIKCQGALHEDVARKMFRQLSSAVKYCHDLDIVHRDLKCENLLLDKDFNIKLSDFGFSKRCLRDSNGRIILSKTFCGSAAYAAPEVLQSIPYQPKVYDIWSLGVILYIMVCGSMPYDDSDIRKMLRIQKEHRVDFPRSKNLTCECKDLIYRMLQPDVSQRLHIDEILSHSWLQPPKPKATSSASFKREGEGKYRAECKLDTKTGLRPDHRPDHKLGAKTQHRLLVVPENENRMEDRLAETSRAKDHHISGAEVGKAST
The note with it: at 0.1 µM.

In assay [15] the target is T4, Testis-specific serine/threonine-protein kinase 2 (Homo sapiens). The note with it: at 1 µM.
Assay [16] addresses Casein kinase I isoform alpha (Homo sapiens) (UniProt P48729). The note with it: at 0.1 µM.
Assay [17] shares this target. The note with it: at 1 µM.
For assay [18], the target named is Casein kinase I isoform gamma-1 (Homo sapiens) (UniProt Q9HCP0). The settings on record: at 0.1 µM.
Casein kinase I isoform gamma-1 (Homo sapiens), sequence (Q9HCP0 whole entry, looked up, canonical isoform): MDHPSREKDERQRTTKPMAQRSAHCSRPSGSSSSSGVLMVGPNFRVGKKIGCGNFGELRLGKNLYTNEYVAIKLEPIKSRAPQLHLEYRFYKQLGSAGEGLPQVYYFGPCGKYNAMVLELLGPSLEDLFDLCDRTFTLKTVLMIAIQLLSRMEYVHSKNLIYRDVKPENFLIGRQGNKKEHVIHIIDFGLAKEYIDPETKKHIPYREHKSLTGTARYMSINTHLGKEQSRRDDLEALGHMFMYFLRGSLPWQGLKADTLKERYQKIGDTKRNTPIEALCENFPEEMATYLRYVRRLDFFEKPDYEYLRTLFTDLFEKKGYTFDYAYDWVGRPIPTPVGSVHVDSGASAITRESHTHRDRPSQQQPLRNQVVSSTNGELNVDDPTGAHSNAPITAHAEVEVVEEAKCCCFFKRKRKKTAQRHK
The target is the same in assay [19]. The settings on record: at 1 µM.
The target of assay [20] is Casein kinase I isoform gamma-2 (Homo sapiens) (UniProt P78368). The note with it: at 0.1 µM.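 Further: values are mean inhibition figures reported as part of the GSK PKIS dataset.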
Casein kinase I isoform gamma-2 (Homo sapiens), sequence (P78368 whole entry, looked up, canonical isoform): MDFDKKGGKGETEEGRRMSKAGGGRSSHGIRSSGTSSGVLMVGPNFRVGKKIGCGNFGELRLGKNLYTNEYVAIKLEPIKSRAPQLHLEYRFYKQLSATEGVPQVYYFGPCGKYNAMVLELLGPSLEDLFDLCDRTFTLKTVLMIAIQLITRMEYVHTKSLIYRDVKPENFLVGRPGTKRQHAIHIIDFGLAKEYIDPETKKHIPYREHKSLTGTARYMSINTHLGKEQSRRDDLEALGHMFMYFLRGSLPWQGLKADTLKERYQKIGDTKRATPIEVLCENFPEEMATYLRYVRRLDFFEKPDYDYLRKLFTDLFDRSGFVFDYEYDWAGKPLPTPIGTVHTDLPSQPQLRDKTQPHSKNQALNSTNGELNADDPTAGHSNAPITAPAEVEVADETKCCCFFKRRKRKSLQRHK

SMILES strings stand for the structures.

Serine/threonine-protein kinase pim-2 (Homo sapiens), sequence (Q9P1W9 whole entry, looked up): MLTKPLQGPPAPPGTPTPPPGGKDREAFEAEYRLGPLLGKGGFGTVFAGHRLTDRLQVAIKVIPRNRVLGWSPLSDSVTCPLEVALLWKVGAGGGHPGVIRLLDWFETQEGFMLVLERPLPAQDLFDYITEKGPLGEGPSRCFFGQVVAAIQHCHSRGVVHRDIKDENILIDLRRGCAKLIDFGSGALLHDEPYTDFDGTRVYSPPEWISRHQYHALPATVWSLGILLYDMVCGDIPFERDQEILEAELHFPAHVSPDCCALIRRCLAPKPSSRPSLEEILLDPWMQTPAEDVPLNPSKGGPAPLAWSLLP
Casein kinase I isoform alpha (Homo sapiens), sequence (P48729 2-337 limits assumed): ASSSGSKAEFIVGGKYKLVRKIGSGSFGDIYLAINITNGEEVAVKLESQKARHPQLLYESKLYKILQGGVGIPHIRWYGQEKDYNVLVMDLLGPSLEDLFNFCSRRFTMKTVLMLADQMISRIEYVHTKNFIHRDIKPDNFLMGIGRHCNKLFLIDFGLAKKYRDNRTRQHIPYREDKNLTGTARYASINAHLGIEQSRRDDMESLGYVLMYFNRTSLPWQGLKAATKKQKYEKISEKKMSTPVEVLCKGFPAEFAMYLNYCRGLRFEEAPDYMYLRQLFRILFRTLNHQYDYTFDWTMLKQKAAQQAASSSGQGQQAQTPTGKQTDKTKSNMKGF
Serine/threonine-protein kinase SIK2 (Homo sapiens), sequence (Q9H0K1 whole entry, looked up): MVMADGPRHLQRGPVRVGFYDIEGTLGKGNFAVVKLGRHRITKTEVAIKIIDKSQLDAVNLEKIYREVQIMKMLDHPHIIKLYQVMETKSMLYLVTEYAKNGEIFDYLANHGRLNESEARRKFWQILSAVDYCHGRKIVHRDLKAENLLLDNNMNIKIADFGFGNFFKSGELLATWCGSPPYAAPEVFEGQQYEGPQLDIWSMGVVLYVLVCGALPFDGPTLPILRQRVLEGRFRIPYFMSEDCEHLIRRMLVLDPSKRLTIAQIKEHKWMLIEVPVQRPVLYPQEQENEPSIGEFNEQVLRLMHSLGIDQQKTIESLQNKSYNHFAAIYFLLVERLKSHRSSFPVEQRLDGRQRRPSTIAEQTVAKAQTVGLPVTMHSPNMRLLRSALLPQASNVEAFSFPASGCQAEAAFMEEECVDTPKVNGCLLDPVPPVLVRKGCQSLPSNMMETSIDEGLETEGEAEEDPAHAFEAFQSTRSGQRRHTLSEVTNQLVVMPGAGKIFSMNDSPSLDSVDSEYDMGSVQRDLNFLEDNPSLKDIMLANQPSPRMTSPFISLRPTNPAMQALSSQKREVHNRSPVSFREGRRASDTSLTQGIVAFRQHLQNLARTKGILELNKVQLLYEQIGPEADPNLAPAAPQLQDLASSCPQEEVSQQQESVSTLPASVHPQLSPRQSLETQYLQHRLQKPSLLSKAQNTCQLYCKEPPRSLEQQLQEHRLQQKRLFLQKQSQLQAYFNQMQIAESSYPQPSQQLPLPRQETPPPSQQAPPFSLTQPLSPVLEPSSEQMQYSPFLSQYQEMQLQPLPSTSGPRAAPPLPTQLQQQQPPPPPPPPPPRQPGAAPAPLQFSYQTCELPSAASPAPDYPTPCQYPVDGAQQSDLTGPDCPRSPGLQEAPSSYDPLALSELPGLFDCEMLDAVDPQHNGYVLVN

Take `Fc1ccc(-c2nn3ncccc3c2-c2ccnc(Nc3ccc4c(c3)OCCO4)n2)cc1`: the inhibition was -0.97% in assay [1]; -2.21% in [2]; -3.73% in assay [3]; 0.63% in [4]; 0.49% in assay [5]; 10.5% in assay [6]. Moreover, the inhibition came out at 38.4% in assay [7]; 18.8% in [8]; 44.6% in [9]; 5.89% in assay [10]; 4.55% in [11]; 4.06% in [12]. Further, the inhibition in [13] came out at 2.68%; in assay [14], 1.3%; in [15] it was 1.02%; in assay [16], 39.5%; in assay [17] it was 72.5%; in assay [18], 14.8%. Further, the inhibition in assay [19] was determined as 58.5%; in assay [20], 11.1%.
With `CCNC(=O)O[C@H]1CN[C@H](C#Cc2cc3ncnc(Nc4ccc(OCc5cccc(F)c5)c(Cl)c4)c3s2)C1`, the inhibition is -0.15% in assay [1]; -0.41% in assay [2]; -2.78% in assay [3]; 0.89% in assay [4]; 0.04% in assay [5]; 9.17% in assay [6]. In addition, the inhibition in assay [7] came out at 7.09%; in assay [8], 4.37%; in [9], 4.15%; in assay [10], 1.48%; in assay [11], 3.67%; in [12] it was 2.93%. Also, the inhibition was -2.91% in assay [13]; 3.47% in assay [14]; -1.23% in assay [15]; 1.8% in assay [16]; 1.43% in [17]; 2.15% in assay [18]. Besides, the figures for the inhibition in assay [19] and in [20] were 2.01% and 1.8%, respectively.
`NC(=O)c1sc(-n2cnc3ccc(C(F)(F)F)cc32)cc1OCc1ccccc1Br`: the inhibition is -0.68% in [1]; 1.1% in assay [2]; 0.16% in assay [3]; 1.65% in assay [4]; 2.02% in assay [5]; 6.13% in [6]. Further, the inhibition in assay [7] came out at 9.77%; in assay [8] it was 5.75%; in [9] it was 9.85%; in assay [10], 0.45%; in [11], 2.04%; in assay [12] it was 3.44%. In addition, the inhibition in assay [13] is 3.86%; in assay [14], 2.62%; in [15], 2.38%; in assay [16], 0.93%; in [17], 2.88%; in [18], 3.36%. Moreover, the inhibition in [19] was determined as 3.78%; in assay [20] it was 3.03%.
For `O=C(Nc1n[nH]c2cc(-c3ccc(F)cc3)ccc12)C1CC1`, the inhibition in assay [1] amounted to 1.49%; in assay [2] it was 0.08%; in [3] it was 0.99%; in assay [4], 1.06%; in assay [5], 5.12%; in assay [6], 4.89%. Also, the inhibition stood at 6.8% in [7]; 5.76% in [8]; 7.9% in [9]; 2.6% in assay [10]; 5.39% in [11]; 3.31% in assay [12]. Also, the inhibition is 2.06% in [13]; 2.29% in [14]; 0.97% in assay [15]; 2.37% in assay [16]; 7.14% in assay [17]; 2.86% in assay [18]. The inhibition in assay [19] is 3.21%; in assay [20] it was 2.45%.
As for `CN1CCC(n2cnc(-c3ccc(F)cc3)c2-c2ccnc(Nc3ccccc3)n2)CC1`, the inhibition in [1] is 0.35%; in [2] it was 1.06%; in assay [3] it was 5.66%; in assay [4] it was 1.06%; in assay [5] it was 1.42%; in assay [6], 3.13%. The inhibition was determined as 4.66% in assay [7]; 7.17% in assay [8]; 22.9% in assay [9]; 0.4% in [10]; 2.8% in assay [11]; 3.05% in assay [12]. The inhibition in assay [13] worked out at 3.21%; in assay [14], 2.5%; in [15] it was 2.86%; in assay [16], 53.5%; in assay [17], 83.6%; in [18], 7.05%. The inhibition in [19] was determined as 42%; in assay [20] it was 4.57%.
In the case of `Nc1nc(-c2cccc(Cl)c2)c(-c2ccc3ncccc3n2)s1`, the inhibition came out at 0.44% in assay [1]; 1.25% in assay [2]; 4.87% in assay [3]; 2.21% in assay [4]; 4.45% in [5]; 3.24% in assay [6]. For the same compound, the inhibition in assay [7] was determined as 9.29%; in [8], 4.96%; in assay [9], 14.6%; in assay [10] it was 3.03%; in assay [11] it was 4.37%; in assay [12], 7.29%. Besides, the inhibition is 12.9% in [13]; 3.52% in assay [14]; 6.73% in assay [15]; 1.48% in [16]; 5.89% in [17]; 5.14% in [18]. The inhibition turned out to be 16.6% in assay [19] and 4.46% in [20].
